# From PubChem BioAssay (NCI)
# Compounds without any hit were thinned out: in the full panel of roughly 83,000, 20% have a hit.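 Activity criterion: percent growth below 10, measured after cells in 96-well plates were exposed to a single compound concentration for 48 hours.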 A number with no mark means an inactive call. Active and inactive are the calls of the source.
# Experiments:
# Assay in all cases: NCI-60 one-dose screen, 48 h (100 = growth as untreated, 0 = no growth, -100 = all killed)
# Conditions in all cases: 10 µM unless noted
# HCT-15 colon = tested on: HCT-15 colon
# HT29 colon = tested on: HT29 colon
# SNB-75 CNS = tested on: SNB-75 CNS
# SNB-19 CNS = tested on: SNB-19 CNS
# U251 CNS = tested on: U251 CNS
# PC-3 prostate = tested on: PC-3 prostate
# SK-MEL-5 melanoma = tested on: SK-MEL-5 melanoma
# LOX IMVI melanoma = tested on: LOX IMVI melanoma
# SK-MEL-28 melanoma = tested on: SK-MEL-28 melanoma
# SK-MEL-2 melanoma = tested on: SK-MEL-2 melanoma
# EKVX NSCLC = tested on: EKVX NSCLC
# SN12C renal = tested on: SN12C renal
# UO-31 renal = tested on: UO-31 renal
# TK-10 renal = tested on: TK-10 renal
# ACHN renal = tested on: ACHN renal
# CAKI-1 renal = tested on: CAKI-1 renal
# A498 renal = tested on: A498 renal
# CCRF-CEM leukemia = tested on: CCRF-CEM leukemia
# MOLT-4 leukemia = tested on: MOLT-4 leukemia
# UACC-62 melanoma = tested on: UACC-62 melanoma
SMILES,growth (HCT-15 colon),growth (HT29 colon),growth (SNB-75 CNS),growth (SNB-19 CNS),growth (U251 CNS),growth (PC-3 prostate),growth (SK-MEL-5 melanoma),growth (LOX IMVI melanoma),growth (SK-MEL-28 melanoma),growth (SK-MEL-2 melanoma),growth (EKVX NSCLC),growth (SN12C renal),growth (UO-31 renal),growth (TK-10 renal),growth (ACHN renal),growth (CAKI-1 renal),growth (A498 renal),growth (CCRF-CEM leukemia),growth (MOLT-4 leukemia),growth (UACC-62 melanoma)
Cc1cc(N2CCN(CC(=O)Nc3ccc4c(ccn4Cc4ccccc4)c3)CC2)nc(N2CCOCC2)n1,65.1%,67.3%,88.7%,84.3%,70.8%,57%,83.1%,88.2%,91.4%,93%,74.8%,87%,49%,88.2%,100%,88%,22.9%,5.84% (active),77.8%,
COC(=O)c1ccc2c(c1)c1c(C)c3cnccc3c(C)c1n2C,-8.77% (active),-10.9% (active),8.05% (active),-1.59% (active),-16.5% (active),5.43% (active),-91.3% (active),-55% (active),-54.5% (active),-56.2% (active),-7.49% (active),-3.93% (active),-45.7% (active),-15.5% (active),-27.7% (active),-10.2% (active),-84.3% (active),6.83% (active),2.75% (active),
COc1cc(/C=C2\C(=O)N(CCCOc3cc(O)c4c(=O)cc(-c5ccccc5)oc4c3)c3ccccc32)cc(OC)c1O,42.4%,-16.1% (active),47.6%,80.6%,60.9%,67%,71.9%,58.8%,90.9%,81.1%,88.4%,,61.9%,87%,93.3%,85.2%,91.7%,70.2%,64.7%,46.8%
COC(=O)c1nc(-c2ccccc2)oc1S(=O)(=O)N1CCCC(C)C1 (stereo not drawn),37.2%,56.3%,105%,91.5%,90.8%,71.6%,85.2%,61.6%,84.9%,96.7%,100%,84.4%,65.7%,50.6%,66.7%,92.6%,92.9%,1.21% (active),6.09% (active),
COc1cc(C=C2C(=O)NC(=S)NC2=O)cc(CN2CCCC2)c1O,105%,109%,95.4%,105%,96.2%,102%,111%,97.6%,115%,110%,101%,,87%,109%,111%,90.5%,101%,107%,110%,99.7%
O=c1ccc2ccc(OCCN3CCCCC3)cc2o1,108%,98.9%,105%,104%,103%,23.5%,107%,101%,102%,101%,101%,95.9%,80.8%,104%,104%,104%,85%,0.515% (active),7.74% (active),
CC1(C)CC[C@]23CC[C@]4(C)[C@H](CC[C@@H]5[C@@]6(C)C/C(=C/O)C(=O)C(C)(C)[C@@H]6CC[C@]54C)[C@H]2[C@H]1OC3,110%,100%,104%,98%,105%,86.1%,101%,90.8%,107%,108%,98.4%,,85%,113%,110%,91.1%,105%,99.5%,97.7%,93%
N#Cc1ccc(O)c(C2=NCC(c3ccc(-c4ccccc4)cc3)O2)c1 (stereo not drawn),24.6%,18.1%,26.2%,18%,4.51% (active),25.5%,3.96% (active),11.8%,23.7%,-4.74% (active),15.6%,,1.37% (active),12.4%,11.6%,3.1% (active),48.6%,11.6%,0.755% (active),-5.35% (active)
CSc1ccc2c3c(n(CCCn4ccnc4)c(=O)c2c1)-c1ccccc1C3=O,61.1%,27.1%,51.6%,33.2%,12.7%,45.6%,19.5%,1.75% (active),78.5%,97.1%,84.4%,,26.3%,83.1%,12.4%,24.6%,68.5%,15.6%,-3.86% (active),19.8%
CN(C)CCC(=O)C1CC1,106%,99.3%,102%,96%,102%,99.2%,106%,99%,107%,111%,111%,,75.9%,113%,,102%,106%,103%,96.9%,99.2%
O=C(CN1C(=O)S/C(=C\C(Cl)=C\c2ccccc2)C1=O)NC1CCS(=O)(=O)C1 (stereo not drawn),15.7%,53.5%,57.8%,86.8%,81.6%,80.9%,84.5%,14.2%,74.9%,85%,82.4%,79.7%,65.6%,64%,46.8%,78.1%,99.7%,12.3%,40.7%,
O=CCCCOCc1ccccc1,98.5%,97.2%,87.8%,100%,104%,95.6%,100%,99%,112%,104%,95.6%,98.8%,95%,97.7%,101%,98.1%,85.8%,104%,103%,
CC1(/C=C/c2ccc(-c3ccccc3)cc2)CCn2cnc3ncnc(c32)N1O (stereo not drawn),21.5%,30%,36.3%,26.7%,24.7%,42.4%,-6.47% (active),9.21% (active),29.7%,38.8%,17.6%,,-5.45% (active),34.1%,6.19% (active),4.49% (active),19%,11.8%,14.2%,0.915% (active)
c1cc(OCCCCCOc2cccc(-c3nc4ccccc4[nH]3)c2)cc(-c2nc3ccccc3[nH]2)c1,12.3%,5.53% (active),31.4%,22.3%,6.76% (active),-13.1% (active),-81.5% (active),-27.8% (active),18.7%,9.28% (active),2.5% (active),26.4%,3.69% (active),25.7%,6.47% (active),36.4%,9.68% (active),-18.9% (active),-13.5% (active),
CN1CCN(Cc2ccc(NC(=O)c3cncc(C#Cc4cnc(N)cc4C#N)c3)cc2C(F)(F)F)CC1,15.4%,5.78% (active),33.2%,39.1%,20.1%,11.7%,9.34% (active),-84.6% (active),0.973% (active),-65.9% (active),34.3%,,1.25% (active),19.4%,10.3%,-9.35% (active),-8.99% (active),6.94% (active),4.83% (active),-12.9% (active)
O=C(NCCNC(c1ccccc1)C(NCCNC(=O)c1ccccc1)c1ccccc1)c1ccccc1 (stereo not drawn),18.8%,36.7%,117%,88%,74.7%,70.4%,95.7%,75.6%,103%,45.9%,123%,97.7%,80.3%,97.5%,7.15% (active),61.6%,112%,97.1%,72.2%,
